# Shown is part of a subset that was picked to be rich in hits.
# MARV entry inh = qHTS for inhibitors of binding or entry into cells for Marburg Virus; Marburg virus pseudotyped entry inhibition, cell reporter; Potency, µM (titrated, usually from 37.8 µM), inactives show top-dose activity change, negative = inhibition, most hits filed as inhibitors; actives 1.8% (n = 300,000); AID 540276, 2011; calls by dose curve; tested in HEK293 cells; note: potency is the fitted concentration of half-maximal effect; % is set by controls: 0 for no effect and ±100 for the full control effect
# Cycloheximide cs = Cycloheximide Counterscreen for Small Molecule Inhibitors of Shiga Toxin. cell reporter, cycloheximide protein synthesis inhibition counterscreen. max response, %. actives 12% (n = 300,000). AID 2314, 2010; in the data active = max response mostly above about 13%, no sharp cut-off; inactive = mostly below about 14%; note: read at 38.3 µM for the half of the compounds with a filed dose; 0% is about no effect
# LASV entry inh = qHTS for Inhibitors of binding or entry into cells for Lassa Virus; actives 1.2% (n = 300,000); Potency, µM (top dose mostly 37.9 µM), without a hit: at the top dose activity change, negative = inhibition, actives largely listed as inhibitors; AID 540256, 2011; Lassa virus pseudotype entry inhibition, cell reporter; calls by dose curve; tested in HEK293 cells; note: potency is the fitted concentration of half-maximal effect; % is set by controls: 0 for no effect and ±100 for the full control effect; nearly all actives have a fitted effect of over 50% in size
# AMA1 RON2 block = qHTS for Inhibitors of AMA1-RON; Towards Development of Antimalarial Drug Lead: Primary Screen. AID 720542, 2013. Plasmodium falciparum AMA1 (3D7) - RON2 peptide interaction. AlphaScreen AMA1-biotinylated RON2 peptide binding. actives 0.2% (n = 360,000). Potency, µM (highest dose often 58.2 µM), for the others: at the top dose activity change, negative = inhibition, hits mostly inhibitors; active = well fitted inhibition curve with a large enough effect; inconclusive = small, poorly fitted or top-dose-only effect; inactive = no such curve, though single readings can be large or run the other way;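 note: potency is the fitted concentration of half-maximal effect; 0% = vehicle wells and -100% = peptide control; nearly all actives have a fitted effect of over 45% in size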
#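 AMA1 (3D7) with his tag at 25 nM final met compounds first, then biotinylated RON2 peptide at 25 nM; detection used donor plus acceptor beads, 10 µg/mL apiece, read by AlphaScreen after 30 min at room temperature.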
# Shiga toxin inh = A qHTS for Small Molecule Inhibitors of Shiga Toxin; Vero cells, Shiga toxin protein synthesis inhibition reporter; inhibition, % at 38.7 µM; actives 9.2% (n = 290,000); in the data active = inhibition mostly above about 28%, no sharp cut-off; inactive = mostly below about 43%; note: 0% is about no effect
# An asterisk follows results filed as active; i = inactive; ? = inconclusive; / = no result given; + = active, no number; [ ] = remark or other dose.
SMILES,MARV entry inh,Cycloheximide cs,LASV entry inh,AMA1 RON2 block,Shiga toxin inh
CCOc1ccc(OCc2ccc(C(=O)N3CCCC3)o2)cc1,?,24*,-9%,18%,54*
Cc1ccc2cn[nH]c2c1NC(=S)NC(=O)c1ccccc1,10%,-2,-4%,26%,-13
Cc1cc(C)c2c(CC(=O)Nc3ccc(S(=O)(=O)Nc4ncccn4)cc3)coc2c1,?,/,-13%[46.1 µM],/,/
O=C(CSc1nnc(NC(=O)c2ccc(F)cc2F)s1)NC1CCCC1,-3%[46.1 µM],22*,-28%,14%,28
O=C(c1cc2ccccc2[nH]1)N1CCOCC1,17%,19*,4%,13%,+
COc1nc(SCC(=O)Nc2ccccc2Cl)nc(N(C)C)n1,?,18*,-1%[46.1 µM],8%,40
CCCC(=O)Nc1nc(CC(=O)OCC)cs1,21%[46.1 µM],21,7%,-2%,-1
CCOc1ccc(/C=C/C(=O)N(C)CC(=O)Nc2cccc(F)c2)cc1OCC,/,/,/,0%,/
O=C(/C=C/C=C/c1ccccc1)c1ccco1,/,51*,/,-10%,103*
O=C(Nc1ccc2cccnc2c1)c1ccc(Br)cc1,/,24*,/,17%,/
CCN(CC)C(=O)Oc1ccc(Cl)c2cccnc12,5%[46.1 µM],-3,1%,0%,-17
Cc1ccc(Oc2ccc(-c3nnc(-c4ccccc4)o3)cc2[N+](=O)[O-])cc1C,16%,-1,2%,/,-2
CS(=O)(=O)N1CCc2cc(C(=O)Nc3ccc(Cl)cc3)ccc21,?,17*,-24%[46.1 µM],0%,13
CCc1cccc(C)c1NC(=O)CO/N=C(\C)c1cc2ccccc2o1,?,-2,?,-14%,19
Cc1ccc(/C=C/C(=O)c2ccccc(=O)c2O)cc1C,16µM*,51*,?,62%,77*
CN(C)CCCN(C(=O)C1=COCCO1)c1nc2ccc(Br)cc2s1,?,-1,-20%[46.1 µM],-6%,-6
CCCCNC(=O)CO/N=C(\C)c1cc2ccccc2o1,-5%,54*,-5%,4%,77*
Cc1ccccc1OCc1nc2ccccc2c(=O)n1/N=C/c1ccco1,5%,33*,-9%,-16%,64*
CCCOc1ccc(Br)cc1CSC(=N)N,7.3µM*,-4,?,-1%,-6
Cc1oc2c(c(C)cc3oc(=O)c(CC(=O)NCc4ccc(F)cc4)c(C)c32)c1C,-2%[46.1 µM],/,4%[46.1 µM],/,/
S=C(c1ccc(N2CCCC2)cc1)N1CCCCC1,-3%,52*,?,-25%,112*
O=C(CSCC(=O)N1CCCc2ccccc21)Nc1nc(-c2ccccc2)cs1,-30%,18*,?,6%,33
Nc1ccc(-c2nc3ncccc3o2)c(O)c1,/,21*,/,82%,69*
N#Cc1ccccc1OCC(=O)OCC(=O)N1CCN(C(=O)c2ccco2)CC1,?,2,?,0%,26
COc1ccc(C(=O)N/N=C/c2ccc(OC)c(COc3ccccc3)c2)cc1,?,11,-23%[46.1 µM],22%,10
SMILES,MARV entry inh,Cycloheximide cs,LASV entry inh,AMA1 RON2 block,Shiga toxin inh
C/C(=N\Nc1ccc([N+](=O)[O-])cc1)c1ccc(C#N)cc1,?,-5,-19%,3%,10
COC(=O)c1ccc(NC(=S)NC(=O)C2CCC2)cc1,19%[46.1 µM],26*,?,-4%,64*
CSc1ccccc1NC(=O)c1ccc(C)o1,19%,20*,?,-5%,51*
Cc1ccc(CN2C3=NCCCN3c3ccccc32)cc1,?,-5,-1%,1%,-4
O=C(Nc1cccc(C(=O)O)c1)Nc1cccc2ccccc12,?,21*,?,1%,29
O=S(=O)(c1cccc(-c2nnc(SCc3ccc(Cl)cc3)o2)c1)N1CCCCC1,?,-2,-21%,1%,-25
COc1cccc(CC(Cc2nc3ccccc3[nH]2)c2nc3ccccc3[nH]2)c1 (stereo not given),-29%[46.1 µM],35*,-6%,-10%,30
CC(=O)c1ccc(-c2ccc(C(=O)N3CCN(c4ccc(F)cc4)CC3)o2)cc1,/,21*,/,-22%,19
O=C(/C=C/c1ccc([N+](=O)[O-])cc1)NCc1ccco1,?,20,?,-5%,27*
CC(C)(C)c1ccc2c(c1)OC(C(=O)N/N=C\c1ccc(-c3cccc(C(=O)O)c3)o1)CO2 (stereo not given),?,70*,11%[46.1 µM],45%,148*
C/C(=N\OCC(=O)NCC(F)(F)F)c1cc2ccccc2o1,?,53*,?,1%,71*
CCCn1cnc2sc(CC)cc2c1=O,-6%,30*,7%,12%,52*
O=C(NCC1CCCN(C(=O)CN2CCCCC2)C1)c1ccccc1Cl (stereo not given),13%[46.1 µM],26*,35%[46.1 µM],15%,31
Cc1cc(N/N=C/c2ccc(O)cc2O)c2ccccc2n1,/,5,/,115%,22
Cc1ccc(NC(=O)C(CC(C)C)NS(=O)(=O)c2ccc3c(c2)oc(=O)n3C)c(C)c1 (stereo not given),4%[46.1 µM],/,-3%[46.1 µM],/,/
Cc1cccc(NC(=O)CCc2c(C)nn(-c3ccc(N4CCOCC4)nn3)c2C)c1,20%[46.1 µM],23*,?,-5%,40*
Cc1cccc(C2=NN(c3ccccc3)[C@H](CO)[C@H]2c2ccccc2)c1,/,19,/,112%,i
O=C(c1ccco1)[C@@H]1[C@@H]2C(=O)N(c3ccccc3)C(=O)[C@@H]2C2c3ccccc3C=CN21 (stereo not given in full),19%,14,-9%,0%,9
O=C1OCc2ccc(NC(=O)C3CCCCC3)cc21,4%,-1,8%,7%,-14
CC[C@H](C)[C@H](NC(=O)[C@H](CC(C)C)NC(=O)[C@H](CC(N)=O)NC(=O)[C@@H](NC(=O)[C@@H](N)Cc1ccc(O)cc1)[C@@H](C)CC)C(=O)N[C@@H](Cc1ccc(O)cc1)C(=O)N[C@@H](CCCN=C(N)N)C(=O)N[C@@H](CC(C)C)C(=O)N[C@@H](CCCN=C(N)N)C(=O)N[C@@H](Cc1ccc(O)cc1)C(N)=O,/,-2,/,/,-3
Cc1cccnc1NC1OC(=O)c2ccccc21 (stereo not given),?,1,22%,-13%,-24
CC(C)c1nnc(NC(=O)c2cccs2)s1,/,58*,/,-3%,70*
Cc1ccn2cc(C(=O)NCc3ccco3)nc2c1,?,25*,?,18%,58*
CCOc1ccccc1CNCCCSc1nnnn1C,-29%[46.1 µM],/,1%[46.1 µM],/,/
CCCCCNCc1ccc(OCc2ccc(Cl)nc2)c(OC)c1,?,0,-10%,6%,10
SMILES,MARV entry inh,Cycloheximide cs,LASV entry inh,AMA1 RON2 block,Shiga toxin inh
Cc1ccc(C(=O)OCC(=O)Nc2ccc3c(c2)OCO3)o1,?,21,18%,-10%,24
N#Cc1ccc(CO/N=C/c2ccccc2)cc1,?,41*,-1%,2%,76*
Cc1cc(C(C)(C)C)c(O)c(C(C)(C)C)c1,/,1,/,-3%,-4
O=C(N/N=C/c1c[nH]c2ccccc12)c1cc(-c2ccc(-c3ccccc3)cc2)n[nH]1,?,35*,-16%,45%,54*
Oc1c(C=Nc2ccc(Cl)cn2)sc2ccccc12,?,29*,?,-24%,14*
COc1ccc(NC(=O)NCCN2CCc3ccccc3C2)cc1,?,-2,1%,-19%,13
N#C/C(=N/Nc1ccccc1F)C(=N)N1CCOCC1,2%,34*,16%,7%,37
Clc1ccc2c(N/N=C/c3cccnc3)ccnc2c1,?,17*,?,4%,24
COc1ccc(N(Cc2nnc3n2CCCCC3)C(=O)Nc2cccc(C)c2)cc1Cl,/,/,-19%[46.1 µM],/,/

# Source: PubChem BioAssay (National Center for Advancing Translational Sciences (NCATS))
